Results on four compounds are retold here after PubChem BioAssay (NCATS).

The nature of experiment [1]: Quantitative High-Throughput drug screen in 47 multiple myeloma cell lines against the NCATS MIPE library collection: KMS34_JCRB cell viability assay (AID 1918985). Further: potency means the concentration at half of the fitted maximal effect; nearly all actives have a fitted effect of over 40% in size. In short, it runs like this: (§1)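 Readout: median RLU from CellTiter-Glo after 5 min at room temperature. Preceding step was 48 h drug treatment of 500 cells/well at 37 °C, 5% CO2, with DMSO-only and media-only control wells.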

Experiment [2] in a line: Quantitative High-Throughput drug screen in 47 multiple myeloma cell lines against the NCATS MIPE library collection: OCIMY7_PLB cell viability assay (AID 1918987). Further: potency means the concentration at half of the fitted maximal effect; nearly all actives have a fitted effect of over 65% in size. In short, it runs like this: as §1
The nature of experiment [3]: Quantitative High-Throughput drug screen in 47 multiple myeloma cell lines against the NCATS MIPE library collection: OCIMY5_PLB cell viability assay (AID 1918988). Further: potency means the concentration at half of the fitted maximal effect; nearly all actives have a fitted effect of over 65% in size. In short, it runs like this: as §1
A short description of experiment [4]: Quantitative High-Throughput drug screen in 47 multiple myeloma cell lines against the NCATS MIPE library collection: OPM1_PLB cell viability assay (AID 1918989). Further: potency means the concentration at half of the fitted maximal effect; nearly all actives have a fitted effect of over 40% in size. In short, it runs like this: as §1
Experiment [5] can be described thus: Quantitative High-Throughput drug screen in 47 multiple myeloma cell lines against the NCATS MIPE library collection: SKMM1_PLB cell viability assay (AID 1919863). Further: potency means the concentration at half of the fitted maximal effect; nearly all actives have a fitted effect of over 35% in size. Conditions: SKMM1 myeloma viability, CellTiter-Glo ATP, 48 h; viability: stronger effect = lower value. In short, it runs like this:
as §1

Experiment [6] is described as follows: Quantitative High-Throughput drug screen in 47 multiple myeloma cell lines against the NCATS MIPE library collection: U266_ATCC cell viability assay (AID 1919864). Further: potency means the concentration at half of the fitted maximal effect; nearly all actives have a fitted effect of over 35% in size. In short, it runs like this:
as §1

Experiment [7] in a line: Quantitative High-Throughput drug screen in 47 multiple myeloma cell lines against the NCATS MIPE library collection: XG6_PLB cell viability assay (AID 1919865). Further: potency means the concentration at half of the fitted maximal effect; nearly all actives have a fitted effect of over 40% in size. In outline:
as §1

A short description of experiment [8]: Quantitative High-Throughput drug screen in 47 multiple myeloma cell lines against the NCATS MIPE library collection: XG1_PLB cell viability assay (AID 1919866). Further: potency means the concentration at half of the fitted maximal effect; nearly all actives have a fitted effect of over 35% in size. In short, it runs like this:
as §1

The nature of experiment [9]: Quantitative High-Throughput drug screen in 47 multiple myeloma cell lines against the NCATS MIPE library collection: VP6_DJ cell viability assay (AID 1919867). Further: potency means the concentration at half of the fitted maximal effect; nearly all actives have a fitted effect of over 40% in size. In short, it runs like this:
as §1

Experiment [10] in a line: Quantitative High-Throughput drug screen in 47 multiple myeloma cell lines against the NCATS MIPE library collection: UTMC2_PLB cell viability assay (AID 1919868). Further: potency means the concentration at half of the fitted maximal effect; nearly all actives have a fitted effect of over 55% in size. Conditions: CellTiter-Glo ATP luminescence, 48 h; viability (% of DMSO control): at 45.8 µM (top of the series) unless noted. In outline: as §1
Experiment [11] is described as follows: Quantitative High-Throughput drug screen in 47 multiple myeloma cell lines against the NCATS MIPE library collection: PE2_PLB cell viability assay (AID 1919869). Further: potency means the concentration at half of the fitted maximal effect; nearly all actives have a fitted effect of over 35% in size. In short, it runs like this:
as §1

A short description of experiment [12]: Quantitative High-Throughput drug screen in 47 multiple myeloma cell lines against the NCATS MIPE library collection: PCM6_Riken cell viability assay (AID 1919870). Further: potency means the concentration at half of the fitted maximal effect; nearly all actives have a fitted effect of over 30% in size. In outline: as §1
A short description of experiment [13]: Quantitative High-Throughput drug screen in 47 multiple myeloma cell lines against the NCATS MIPE library collection: RPMI8226_ATCC cell viability assay (AID 1919871). Further: potency means the concentration at half of the fitted maximal effect; nearly all actives have a fitted effect of over 30% in size. In outline:
as §1

Experiment [14] is described as follows: Quantitative High-Throughput drug screen in 47 multiple myeloma cell lines against the NCATS MIPE library collection: OPM2_DSMZ cell viability assay (AID 1919872). Further: potency means the concentration at half of the fitted maximal effect; nearly all actives have a fitted effect of over 30% in size. In short, it runs like this:
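CellTiter-Glo ATP luminescence gave viability after 48 h compound treatment at 37C of 500 multiple myeloma cells per well. Normalisation used DMSO-only wells as 100% and media-only wells as 0% viability; primary qHTS of approved and investigational drugs.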

A short description of experiment [15]: Quantitative High-Throughput drug screen in 47 multiple myeloma cell lines against the NCATS MIPE library collection: KMS11_JCRBsus cell viability assay (AID 1919873). Further: potency means the concentration at half of the fitted maximal effect; nearly all actives have a fitted effect of over 50% in size. In short, it runs like this: as §1
Experiment [16] in a line: Quantitative High-Throughput drug screen in 47 multiple myeloma cell lines against the NCATS MIPE library collection: KMS28BM_JCRB cell viability assay (AID 1919874). In outline: as §1
Experiment [17] can be described thus: qHTS drug screen for cell cycle checkpoint inhibitors in PARPi-resistant BRCA-mutant ovarian cancer cell lines. (AID 1963452; calls by dose curve). Conditions: PEO1/OlaR viability, CellTiter-Glo luminescence, 96 h, stronger effect = lower value. In outline: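 PEO1, PEO4 and PEO1/OlaR ovarian cancer cells, 600 per well, exposed 96 h at 37C to a dilution series. Viability read by CellTiter-Glo luminescence, normalized to DMSO and empty wells; activity summarized as Z-AUC.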

A short description of experiment [18]: qHTS for identification of novel therapeutic agents for treatment of microphthalmiaassociated transcription factor (MiT) renal cell carcinoma (RCC) (AID 1963991; calls by dose curve; further: potency means the concentration at half of the fitted maximal effect). Conditions: CellTiter-Glo, 48 h; for z-score: stronger effect = lower value. In outline: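 Three TFE3-fusion RCC lines (UOK109, UOK124, UOK145), 500 cells/well in complete medium, were treated with MIPE 4.0 compounds for 48 hours at 37 C. Viability was by CellTiter-Glo luminescence, normalized to DMSO (100%) and empty wells (0%); curves fitted over 11 concentrations.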

Setting [19] is: measured here: PEO1 parental Z-AUC.

Results filed as inconclusive are left out. Activity calls are given as the source filed them. Unless noted, the call rests on the fitted dose curve; in most records, active means well fitted cell-killing curve with a large enough effect; inconclusive means small, poorly fitted or top-dose-only effect, or effect the other way; inactive means no such curve, though single readings can be large or run the other way.

With `Cn1cncc1[C@@](N)(c1ccc(Cl)cc1)c1ccc2c(c1)c(-c1cccc(Cl)c1)cc(=O)n2C`, the Potency in [1] is 833 nM (active); in experiment [2] it was 14.8 nM (active); in experiment [3] it was 7.43 µM (active); in experiment [4], 16.6 µM (active); in experiment [5], 13.2 µM (active); in experiment [6], 23.5 µM (active). Besides, the Potency is 1.87 µM (active) in experiment [7]; 332 nM (active) in experiment [8]; 14.8 µM (active) in [9]; 833 nM (active) in experiment [10]; 16.6 µM (active) in experiment [11]; 20.9 µM (active) in experiment [12]. The Potency in experiment [13] was 5.26 µM (active); in experiment [14], 11.8 µM (active); in experiment [15] it was 7.43 µM (active); in experiment [16], 20.9 µM (active). The Z-AUC was -0.153 (inactive) in [17], 0.145 in experiment [17] (setting [19]) and -0.275 in experiment [17] (measured here: PEO4 Z-AUC).

`Nc1ncnc2c1c(-c1cnc3[nH]ccc3c1)nn2C1CCCC1`: the Potency in experiment [1] is 1870 nM (active); in experiment [2], 1180 nM (active); in experiment [3] it was 3.32 µM (active); in experiment [4], 0.59 µM (active); in [5], 4.69 µM (active); in [6] it was 14.8 µM (active). Further, the Potency in experiment [7] was 0.526 µM (active); in experiment [8] it was 209 nM (active); in experiment [9], 0.372 µM (active); in experiment [10], 526 nM (active); in experiment [11] it was 1.32 µM (active); in experiment [12], 1.48 µM (active). Further, the Potency in experiment [13] was 0.166 µM (active); in [14] it was 0.935 µM (active); in [15], 0.0469 µM (active); in [16] it was 4.18 µM (active); in [18] (TFE3-RCC UOK109 viability, active = Z-AUC below -0.8 in all three lines) it was 264 nM (active). Besides, the results for the Z-AUC in experiment [17], in [17] (setting [19]) and in experiment [17] (measured here: PEO4 Z-AUC) were -1.87 (inactive), -2.04 and -1.31, respectively. For the same compound, the z-score in experiment [18] (TFE3-RCC UOK109 viability, measured here: UOK109 Z-AUC) is -2.06; in [18] (TFE3-RCC viability, measured here: UOK124 Z-AUC), -1.51; in experiment [18] (TFE3-RCC viability, measured here: UOK145 Z-AUC), -1.32.

On to `Cc1ccc(C(N)=O)cc1Nc1nccc(-c2cn(C(C)C)c3cnccc23)n1`, for which the Potency in [1] was 6620 nM (active); in experiment [2], 935 nM (active); in experiment [3] it was 7.43 µM (active); in experiment [4], 7.43 µM (active); in experiment [5], 16.6 µM (active); in [6], 8.33 µM (active). The Potency was 2.64 µM (active) in experiment [7]; 3720 nM (active) in [8]; 2.35 µM (active) in experiment [9]; 6620 nM (active) in experiment [10]; 3.72 µM (active) in experiment [11]; 2.09 µM (active) in [12]. Moreover, the figures for the Potency in experiment [14], in experiment [15] and in experiment [16] were 14.8 µM (active), 4.69 µM (active) and 5.9 µM (active), respectively. The values for the Z-AUC in experiment [17], in experiment [17] (setting [19]) and in [17] (measured here: PEO4 Z-AUC) were -1.23 (inactive), -1.45 and -1.25, respectively.

With `Cc1ccc(NC(=O)C2(c3ccc4c(c3)OC(F)(F)O4)CC2)nc1-c1cccc(C(=O)O)c1`, the Potency in [1] was 93.5 nM (active); in experiment [2], 132 nM (active); in experiment [3], 0.0469 µM (active); in experiment [4] it was 0.148 µM (active); in [5] it was 0.0743 µM (active); in [6] it was 0.0296 µM (active). The Potency in experiment [7] is 0.0662 µM (active); in [8], 46.9 nM (active); in experiment [9] it was 0.0469 µM (active); in experiment [10], 83.3 nM (active); in experiment [11], 0.105 µM (active); in experiment [12], 0.0332 µM (active). Further, the Potency in [14] was 0.0743 µM (active); in experiment [15] it was 0.0469 µM (active); in experiment [16], 0.0418 µM (active). Moreover, the Z-AUC in [17] is 0.456 (inactive); in experiment [17] (setting [19]), 0.813; in experiment [17] (measured here: PEO4 Z-AUC), 0.515.
